Data reported in PubChem BioAssay (NCATS).
Inconclusive results are not listed. The source made the active and inactive calls. Calls come from the whole dose curve; as a rule, active = well fitted curve in the direction sought with a large enough effect; inconclusive = small, poorly fitted or top-dose-only effect, or another doubt; inactive = no such curve, though single readings can be large; an effect the other way counts as inactive or inconclusive.

biological target: Cytochrome P450 3A4 (Homo sapiens) (UniProt P08684); assay: qHTS for inhibitors of CYP3A4 against the NCATS DSHEA and TCM libraries (AID 1919971); settings: recombinant CYP3A4 enzyme activity, luminescence qHTS; series mostly up to 34.1 µM; activity change, negative = inhibition: at the top concentration;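 note: % is set by controls: 0 for no effect and ±100 for the full control effect; inhibition lowers luminescence from luciferin made by CYP3A4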
Sequence (P08684 whole entry, looked up): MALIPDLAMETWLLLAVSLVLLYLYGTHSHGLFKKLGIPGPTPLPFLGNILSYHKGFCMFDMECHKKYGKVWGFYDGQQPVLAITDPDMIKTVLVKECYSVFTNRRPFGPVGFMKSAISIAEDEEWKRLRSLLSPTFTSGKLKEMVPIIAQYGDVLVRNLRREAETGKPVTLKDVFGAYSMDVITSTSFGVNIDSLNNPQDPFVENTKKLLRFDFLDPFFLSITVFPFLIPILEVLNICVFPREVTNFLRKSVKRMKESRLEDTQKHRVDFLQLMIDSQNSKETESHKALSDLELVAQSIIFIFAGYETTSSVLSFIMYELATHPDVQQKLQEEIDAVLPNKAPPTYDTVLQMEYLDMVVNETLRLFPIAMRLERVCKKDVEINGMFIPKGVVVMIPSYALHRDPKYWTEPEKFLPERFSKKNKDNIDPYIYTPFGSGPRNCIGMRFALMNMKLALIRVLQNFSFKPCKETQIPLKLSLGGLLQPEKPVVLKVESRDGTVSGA
Text: Assay Development and Screening Technology Laboratory (ADST)
National Center for Advancing Translational Sciences (NCATS), Rockville, MD
National Institute of Health (NIH), Bethesda, Maryland
Dietary Supplements and Natural Products have minor oversight of their safety and efficacy. We assembled a collection of Dietary Supplements and Natural Products (DSNP) as well as Traditional Chinese Medicinal (TCM) Plant extracts, which were screened against an in vitro panel of assays, including a liver cytochrome p450 enzyme panel, CAR/PXR signaling pathways, and P-gp transporter assays, to assess their activity. This pipeline facilitated the interrogation of Natural Product-Drug Interaction (NaPDI) through prominent metabolizing pathways. In addition, we compared the activity profiles of the DSNP/TCM substances with those of an approved drug collection. Many of the approved drugs have well-annotated mechanisms of action (MOA) while the MOAs for most of the DSNP and TCM samples remain unknown. Based on the premise that compounds with similar activity profiles tend to share similar targets or MOA, we clustered the library activity profiles to identify overlap with the NCATS Pharmaceutical Collection to predict the MOAs of the DSNP/TCM substances. Overall, we highlight four significant bioactivity profiles (measured by p-values) as examples of this prediction. To assess broad cytotoxicity, we employed screening against a HepG2 cell line. In addition, transporter-mediated drug interactions are utilized in the characterization of DDIs using a P-glycoprotein (P-gp) assays. To profile potential P-gp activity, a differential cell viability was measured against two cell lines: a parental KB-3-1 human cervical adenocarcinoma cell line and the drug-resistant subline KB-8-5-11 that overexpresses P-gp.
To this end, we profiled both collections for potential CAR and/or PXR activity, employing a previously published 1536-well qHTS assay.
[1] […]
9; Read; Luminescence; ViewLux plate reader. […]

SMILES	activity change, negative = inhibition
NC(=O)NC1NC(=O)NC1=O (stereo unspecified)	10.4% (inactive)
O=C(/C=C/c1ccc(O)c(O)c1)O[C@@H]1C[C@@](OC(=O)/C=C/c2ccc(O)c(O)c2)(C(=O)O)C[C@@H](O)[C@@H]1O	0.803% (inactive)
Cc1ccc(C(C)C)c(O)c1	-4.51% (inactive)

biological target: Cytochrome P450 2D6 (Homo sapiens) (UniProt P10635); assay: qHTS for inhibitors of CYP2D6 against the NCATS DSHEA and TCM libraries (AID 1919972); settings: CYP2D6 enzymatic inhibition, luminescence qHTS; series mostly up to 34.1 µM; activity change, negative = inhibition: at the top concentration; note: % is set by controls: 0 for no effect and ±100 for the full control effect
Sequence (P10635 whole entry, looked up): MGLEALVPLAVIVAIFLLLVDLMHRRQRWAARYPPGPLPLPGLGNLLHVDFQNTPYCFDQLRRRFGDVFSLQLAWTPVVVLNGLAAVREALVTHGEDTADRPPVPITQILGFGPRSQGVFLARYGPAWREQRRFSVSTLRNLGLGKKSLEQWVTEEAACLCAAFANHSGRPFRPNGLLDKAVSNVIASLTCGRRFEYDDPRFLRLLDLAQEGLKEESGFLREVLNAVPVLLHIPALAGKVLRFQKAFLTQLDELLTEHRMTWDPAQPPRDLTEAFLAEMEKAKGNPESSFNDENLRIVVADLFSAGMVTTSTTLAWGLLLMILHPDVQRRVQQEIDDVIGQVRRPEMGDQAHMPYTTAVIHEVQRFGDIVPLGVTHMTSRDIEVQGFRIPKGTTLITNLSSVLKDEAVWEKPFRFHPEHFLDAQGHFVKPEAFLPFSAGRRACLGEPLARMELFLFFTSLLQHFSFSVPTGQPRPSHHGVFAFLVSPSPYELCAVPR
In short: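 qHTS, concentration–response format with most substances from 19.5 nM. CYP2D6 + pro-luciferin substrate, 15 min with compound, then 1x NADPH regen, 30–45 min RT dark. Glo detection 30 min, luminescence. Quinidine control.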

SMILES	activity change, negative = inhibition
NC(=O)NC1NC(=O)NC1=O (stereo unspecified)	3.31% (inactive)
O=C(/C=C/c1ccc(O)c(O)c1)O[C@@H]1C[C@@](OC(=O)/C=C/c2ccc(O)c(O)c2)(C(=O)O)C[C@@H](O)[C@@H]1O	-1.23% (inactive)
CC(C)=CCC[C@@](C)(O)[C@H]1CC=C(C)CC1	-25.3% (inactive)
Cc1ccc(C(C)C)c(O)c1	-2.58% (inactive)

biological target: Cytochrome P450 2C9 (Homo sapiens) (UniProt P11712); assay: qHTS for inhibitors of CYP2C9 against the NCATS DSHEA and TCM libraries (AID 1919973); settings: recombinant CYP2C9 enzyme activity, luminescence; series mostly up to 34.1 µM; activity change, negative = inhibition: at the top concentration;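 note: luminogenic pro-luciferin CYP2C9 substrate turned into luciferin with NADPH regeneration; % is set by controls: 0 for no effect and ±100 for the full control effect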
Sequence (P11712 whole entry, looked up, canonical isoform): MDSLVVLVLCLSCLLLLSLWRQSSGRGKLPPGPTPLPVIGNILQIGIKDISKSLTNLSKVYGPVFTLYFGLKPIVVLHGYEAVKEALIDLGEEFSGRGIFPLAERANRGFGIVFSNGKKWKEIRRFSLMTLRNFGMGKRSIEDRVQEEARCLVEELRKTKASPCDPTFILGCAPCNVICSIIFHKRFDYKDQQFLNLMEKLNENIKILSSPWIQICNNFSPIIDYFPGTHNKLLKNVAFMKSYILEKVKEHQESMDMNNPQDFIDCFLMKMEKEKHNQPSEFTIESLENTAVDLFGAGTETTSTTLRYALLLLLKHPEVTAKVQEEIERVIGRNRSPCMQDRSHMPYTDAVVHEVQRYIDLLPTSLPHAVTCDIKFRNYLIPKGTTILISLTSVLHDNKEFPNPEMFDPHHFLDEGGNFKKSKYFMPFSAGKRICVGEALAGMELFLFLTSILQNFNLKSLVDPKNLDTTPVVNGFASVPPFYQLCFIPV
In short: (§1)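 Isoform-specific enzyme and substrate levels; enzyme-free wells as background. Reaction: 1x NADPH regenerating system, 30-45 min, room temperature, shielded from light; luminescent detection reagent added, 30 min.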

SMILES	activity change, negative = inhibition
NC(=O)NC1NC(=O)NC1=O (stereo unspecified)	13.9% (inactive)
O=C(/C=C/c1ccc(O)c(O)c1)O[C@@H]1C[C@@](OC(=O)/C=C/c2ccc(O)c(O)c2)(C(=O)O)C[C@@H](O)[C@@H]1O	-21.9% (inactive)
Cc1ccc(C(C)C)c(O)c1	-10.6% (inactive)

biological target: Cytochrome P450 2C19 (Homo sapiens) (UniProt P33261); assay: qHTS for inhibitors of CYP2C19 against the NCATS DSHEA and TCM libraries (AID 1919974); settings: CYP2C19 enzyme inhibition, luminescence qHTS; series mostly up to 34.1 µM; activity change, negative = inhibition: at the top concentration;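 note: luminescence from luciferin released by CYP2C19 oxidation of a pro-luciferin substrate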; note: potency is the fitted concentration of half-maximal effect; for activity change, negative = inhibition: % is set by controls: 0 for no effect and ±100 for the full control effect
Sequence (P33261 whole entry, looked up): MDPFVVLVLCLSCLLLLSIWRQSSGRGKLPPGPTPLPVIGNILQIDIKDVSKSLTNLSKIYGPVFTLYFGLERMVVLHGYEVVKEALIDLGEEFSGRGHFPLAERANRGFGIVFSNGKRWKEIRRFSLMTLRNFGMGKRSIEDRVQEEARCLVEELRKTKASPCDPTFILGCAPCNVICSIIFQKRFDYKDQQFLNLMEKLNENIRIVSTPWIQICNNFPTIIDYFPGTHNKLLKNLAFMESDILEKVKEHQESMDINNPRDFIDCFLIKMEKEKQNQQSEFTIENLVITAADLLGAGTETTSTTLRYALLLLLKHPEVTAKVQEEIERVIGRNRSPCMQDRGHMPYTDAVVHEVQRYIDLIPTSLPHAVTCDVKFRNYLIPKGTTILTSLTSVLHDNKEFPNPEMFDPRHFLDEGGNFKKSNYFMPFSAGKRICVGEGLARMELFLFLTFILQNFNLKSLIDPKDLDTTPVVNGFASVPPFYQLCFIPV
In short: as §1

SMILES	activity change, negative = inhibition	Potency
NC(=O)NC1NC(=O)NC1=O (stereo unspecified)	22.8% (inactive)	
O=C(/C=C/c1ccc(O)c(O)c1)O[C@@H]1C[C@@](OC(=O)/C=C/c2ccc(O)c(O)c2)(C(=O)O)C[C@@H](O)[C@@H]1O	-20.5% (inactive)	
CC(C)=CCC[C@@](C)(O)[C@H]1CC=C(C)CC1		5.01 µM (active)

tested on: not listed separately; assay: KB-3-1 P-gp reporter qHTS against the NCATS DSHEA and TCM libraries (AID 1919975); settings: KB-3-1 parental cells, CellTiter-Glo luminescence viability, 72 h; series mostly up to 26.1 µM; activity change, negative = inhibition: at the top concentration; note: 0% is about no effect
In short: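 72 h exposure of KB-3-1 cells (DMEM, 10% FBS) to DSHEA/TCM samples, concentration-response; cell viability measured as CellTiter-Glo luminescence after 30 min at room temperature.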

SMILES	activity change, negative = inhibition
NC(=O)NC1NC(=O)NC1=O (stereo unspecified)	-15.3% (inactive)
O=C(/C=C/c1ccc(O)c(O)c1)O[C@@H]1C[C@@](OC(=O)/C=C/c2ccc(O)c(O)c2)(C(=O)O)C[C@@H](O)[C@@H]1O	-1.03% (inactive)
CC(C)=CCC[C@@](C)(O)[C@H]1CC=C(C)CC1	-5.93% (inactive)
Cc1ccc(C(C)C)c(O)c1	-2.74% (inactive)

tested on: not listed separately; assay: qHTS Counterscreen for compound interference against the NCATS DSHEA and TCM libraries (AID 1919978); settings: firefly luciferase detection reagent interference, luminescence; note: % of control where 0% means no effect
In short: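 Read-out is luminescence after 30 min at RT with luciferin detection reagent. Before that, compounds (19.5 nM to 39.8 uM final) sat 15 min at RT with 1 uM D-luciferin or 100 mM potassium phosphate buffer. PTC124 served as intraplate control.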

SMILES	max response
NC(=O)NC1NC(=O)NC1=O (stereo unspecified)	-2.81% (inactive)
O=C(/C=C/c1ccc(O)c(O)c1)O[C@@H]1C[C@@](OC(=O)/C=C/c2ccc(O)c(O)c2)(C(=O)O)C[C@@H](O)[C@@H]1O	5.25% (inactive)
CC(C)=CCC[C@@](C)(O)[C@H]1CC=C(C)CC1	1.71% (inactive)
Cc1ccc(C(C)C)c(O)c1	0.241% (inactive)

tested on: not listed separately; assay: Dual reporter qHTS for agonist of Pregnane X Receptor (hPXR) against the NCATS DSHEA and TCM libraries: Fluorescence readout (AID 1920058); settings: PXR dual reporter cells; series mostly up to 40 µM; activation: at the top concentration; note: 0% is about no effect
In short: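 In this qHTS counter-read, reporter-bearing HepG2 cells in charcoal-stripped serum received substances for approximately 24 h before viability was assessed fluorometrically with CellTiter-Fluor.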

SMILES	activation
NC(=O)NC1NC(=O)NC1=O (stereo unspecified)	-14.7% (inactive)
O=C(/C=C/c1ccc(O)c(O)c1)O[C@@H]1C[C@@](OC(=O)/C=C/c2ccc(O)c(O)c2)(C(=O)O)C[C@@H](O)[C@@H]1O	-21.8% (inactive)
CC(C)=CCC[C@@](C)(O)[C@H]1CC=C(C)CC1	-20.6% (inactive)
Cc1ccc(C(C)C)c(O)c1	18.3% (inactive)

biological target: Nuclear receptor subfamily 1 group I member 2 (Homo sapiens) (UniProt O75469); assay: Dual reporter qHTS for agonist of Pregnane X Receptor (hPXR) against the NCATS DSHEA and TCM libraries: Luminescence readout (AID 1920059); settings: hPXR dual reporter cells, luciferase luminescence agonist; series mostly up to 40 µM; activation: at the top concentration; note: 0% is about no effect
Sequence (O75469 whole entry, looked up): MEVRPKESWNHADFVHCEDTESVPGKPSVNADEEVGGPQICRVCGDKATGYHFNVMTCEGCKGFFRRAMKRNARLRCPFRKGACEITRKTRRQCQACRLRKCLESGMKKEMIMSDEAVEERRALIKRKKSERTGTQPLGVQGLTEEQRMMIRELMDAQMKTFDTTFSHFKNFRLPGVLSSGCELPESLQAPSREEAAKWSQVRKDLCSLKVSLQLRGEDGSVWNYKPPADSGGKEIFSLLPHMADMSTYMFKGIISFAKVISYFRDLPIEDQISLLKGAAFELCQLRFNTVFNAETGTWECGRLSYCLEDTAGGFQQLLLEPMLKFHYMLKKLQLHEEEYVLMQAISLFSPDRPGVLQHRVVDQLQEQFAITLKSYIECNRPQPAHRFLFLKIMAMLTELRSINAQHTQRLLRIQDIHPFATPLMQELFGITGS
In short: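 hPXR-Luc HepG2 cells, 2000/well in 5% charcoal-stripped FBS medium, attached 5 h, then exposed 24 h at 37C to compounds. Viability by CellTiter-Fluor, then luciferase luminescence with ONE-Glo.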

SMILES	activation
NC(=O)NC1NC(=O)NC1=O (stereo unspecified)	-13.2% (inactive)
O=C(/C=C/c1ccc(O)c(O)c1)O[C@@H]1C[C@@](OC(=O)/C=C/c2ccc(O)c(O)c2)(C(=O)O)C[C@@H](O)[C@@H]1O	3.29% (inactive)
Cc1ccc(C(C)C)c(O)c1	0.45% (inactive)

biological target: Nuclear receptor subfamily 1 group I member 2 (Homo sapiens) (UniProt O75469); assay: Dual reporter qHTS for antagonist of Pregnane X Receptor (hPXR) against the NCATS DSHEA and TCM libraries: Luminescence Readout (AID 1920060); settings: hPXR dual reporter cells, luciferase luminescence, antagonist mode; series mostly up to 40 µM; activity change, negative = inhibition: at the top concentration;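 note: HepG2 cells carrying hPXR luciferase reporter stimulated with rifampicin at 2 µM; 0% is about no effect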
In short: (§2)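 HepG2 hPXR-Luc, 2000 cells/well, charcoal-stripped FBS medium; 5 h attach; RIF 2 uM final; 24 h 37C/5% CO2; CellTiter-Fluor 1 h, fluor 405/540; ONE-Glo 30 min RT, lum.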

SMILES	activity change, negative = inhibition
NC(=O)NC1NC(=O)NC1=O (stereo unspecified)	-4.82% (inactive)
O=C(/C=C/c1ccc(O)c(O)c1)O[C@@H]1C[C@@](OC(=O)/C=C/c2ccc(O)c(O)c2)(C(=O)O)C[C@@H](O)[C@@H]1O	-4.94% (inactive)
CC(C)=CCC[C@@](C)(O)[C@H]1CC=C(C)CC1	48.7% (inactive)
Cc1ccc(C(C)C)c(O)c1	-2.98% (inactive)

tested on: not listed separately; assay: Dual reporter qHTS for antagonist of Pregnane X Receptor (hPXR) against the NCATS DSHEA and TCM libraries: Fluorescence Readout (AID 1920061); settings: PXR dual reporter cells, antagonist mode; series mostly up to 40 µM; activity change, negative = inhibition: at the top concentration; note: 0% is about no effect
In short: as §2

SMILES	activity change, negative = inhibition
NC(=O)NC1NC(=O)NC1=O (stereo unspecified)	5.21% (inactive)
O=C(/C=C/c1ccc(O)c(O)c1)O[C@@H]1C[C@@](OC(=O)/C=C/c2ccc(O)c(O)c2)(C(=O)O)C[C@@H](O)[C@@H]1O	-4.81% (inactive)
CC(C)=CCC[C@@](C)(O)[C@H]1CC=C(C)CC1	-3.03% (inactive)
Cc1ccc(C(C)C)c(O)c1	7.12% (inactive)
